From PubChem
TGFb inhibitor: qHTS for Inhibitors of TGF-b; 1.2% of 410,000 active; HepG2 CAGA-GFP TGF-b/SMAD3 reporter, GFP fluorescence, 18 h; TGF-beta stimulated, 500 pg/mL final; AID 588855, 2011; Potency, µM (doses to about 46.1 µM), usual class: inhibitors; also: nearly all actives have a fitted effect of over 65% in size
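GFP signal (ex488/em500-530) from TGF-beta-stimulated HEPG2 CAGA-GFP cells, 500 pg/mL final, 18 h at 37 degrees C in DMEM plus 1% FBS, normalized to unstimulated and DMSO-stimulated controls.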
TDP1 cell CPT: qHTS for Inhibitors of human tyrosyl-DNA phosphodiesterase 1 (TDP1): qHTS in cells in presence of CPT | Potency, µM (series often up to 46.2 µM), hits mostly inhibitors | 12% of 420,000 active | chicken DT40 Tdp1-/-;hTDP1 cells + 20 nM CPT, ATP luminescence, 48 h; also: nearly all actives have a fitted effect of over 55% in size
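Cell growth measured by CellTiter-Glo luminescence after a minimum 48 h, 37 C compound exposure with 20 nM CPT in Tdp1-knockout DT40 cells stably expressing hTDP1, seeded 400/well; qHTS titration format.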
IL-1B inflam inh: qHTS for Inhibitors of Inflammasome Signaling: IL-1-beta AlphaLISA Primary Screen. THP-1 LPS/ATP IL-1B secretion, AlphaLISA, 16 h; stronger effect = lower value. activity change, % at 57.5 µM. 4.7% of 360,000 active; in the data active = activity change below about -50%; inconclusive = mostly about -30% to -49%
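Secreted IL-1B measured by AlphaLISA bead assay after 16 h compound exposure of THP-1 cells; compounds (final up to 57.5 uM) added 1 h before LPS (250 ng/mL) and ATP (1.25 mM) stimulation; lower signal means less secretion.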
DT40 TDP1 no CPT: qHTS for Inhibitors of human tyrosyl-DNA phosphodiesterase 1 (TDP1): qHTS in cells in absence of CPT; DT40 Tdp1-/- hTDP1 cells, no CPT, ATP luminescence, 48 h; Potency, µM (titrated, usually from 46.2 µM), most hits filed as inhibitors; 15% of 420,000 active; AID 686978, 2013; also: nearly all actives have a fitted effect of over 55% in size
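Growth kinetics read by CellTiter-Glo luminescence after ≥48 hr at 37 °C. Cells: DT40 Tdp1-/- stably carrying human TDP1, 400 per well, compound exposure in the absence of CPT (DMSO vehicle).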
ASM inhibitor: Inhibitors of Secretory Acid Sphingomyelinase (S-ASM): qHTS. 0.006% of 340,000 active. Sphingomyelin phosphodiesterase (Homo sapiens), P17405. Potency, µM (series often up to 57.5 µM), most hits filed as inhibitors. AID 504937, 2011. placental ASM, HMU-PC fluorogenic substrate, 60 min
Target sequence (P17405 47-631 limits assumed): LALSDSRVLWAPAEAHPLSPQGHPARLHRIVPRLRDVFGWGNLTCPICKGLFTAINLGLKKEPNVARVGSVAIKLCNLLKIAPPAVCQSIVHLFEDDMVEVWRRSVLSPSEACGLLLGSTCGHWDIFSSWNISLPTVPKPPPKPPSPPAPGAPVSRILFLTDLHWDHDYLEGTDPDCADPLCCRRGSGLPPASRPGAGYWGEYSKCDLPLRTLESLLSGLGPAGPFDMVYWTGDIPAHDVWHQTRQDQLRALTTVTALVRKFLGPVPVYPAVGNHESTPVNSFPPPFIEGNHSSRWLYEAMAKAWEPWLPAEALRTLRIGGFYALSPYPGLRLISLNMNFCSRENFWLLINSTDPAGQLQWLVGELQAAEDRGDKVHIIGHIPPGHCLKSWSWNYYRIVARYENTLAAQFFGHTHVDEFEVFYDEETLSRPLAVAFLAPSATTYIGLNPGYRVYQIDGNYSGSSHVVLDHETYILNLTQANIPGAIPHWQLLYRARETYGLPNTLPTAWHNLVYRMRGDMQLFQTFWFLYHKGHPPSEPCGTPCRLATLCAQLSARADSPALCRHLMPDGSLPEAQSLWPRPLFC
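Fluorogenic HMU-PC substrate (9 uM final) is turned over by placental ASM in 60 min at 37 C after a 10 min compound preincubation. Reaction ended by alkaline stop (pH 10), with fluorescence read at 386/447 nm.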
HepG2 tox: qHTS for Inhibitors of TGF-b: Cytotox Counterscreen | HepG2 CAGA-GFP viability, ATP luminescence, 18 h | Potency, µM (titrated, usually from 46.1 µM), hits mostly cytotoxic | 0.76% of 410,000 active | AID 588856, 2011
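HepG2 CAGA-GFP cells (1000/well, DMEM with 1% FBS) received compound, then TGF-beta at 500 pg/mL final, and were incubated 18 hours at 37 degrees C. Viability was read by CellTiter-Glo luminescence. Media-only wells were set as complete cell-killing and DMSO as no toxicity.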
Each line names hits and unclear results; the compound was inactive in the other large screens. In the library only some 19% were active in any assay of this set; here they are far more common. Unless noted, calls follow the shape of the dose curve; as a rule, active = well fitted curve in the direction sought with a large enough effect; inconclusive = small, poorly fitted or top-dose-only effect, or another doubt; inactive = no such curve, though single readings can be large; an effect the other way counts as inactive or inconclusive.

CC1=C(c2ccc(C(C)C)cc2)S(=O)(=O)N=C1N1CCN(c2ccccc2F)CC1	TDP1 cell CPT inconclusive, DT40 TDP1 no CPT 18µM (no result: IL-1B inflam inh, ASM inhibitor)
O=C1C=CC(=O)c2c(O)c(Cl)c(Cl)c(O)c21	TDP1 cell CPT inconclusive, DT40 TDP1 no CPT 2.1µM (no result: TGFb inhibitor, IL-1B inflam inh, ASM inhibitor, HepG2 tox)
Cc1ccc(C)c(NC(=O)C2CCCN(S(=O)(=O)c3c(C)nn(C)c3C)C2)c1 (stereo not drawn)	TDP1 cell CPT inconclusive, DT40 TDP1 no CPT 18µM
Cc1ccc(CSc2ccc3nnc(-c4cccnc4)n3n2)cc1	TDP1 cell CPT 20.6µM, DT40 TDP1 no CPT 4.11µM
COc1cccc(OCc2nc3ccccc3n2C)c1	TDP1 cell CPT inconclusive, DT40 TDP1 no CPT inconclusive (no result: TGFb inhibitor, IL-1B inflam inh, ASM inhibitor)
COc1cccc(/C=N/Nc2cc(Cl)nc(C)n2)c1O	none
COC(=O)Nc1ccc(S(=O)(=O)N2CCCc3cccc(O)c32)cc1	TDP1 cell CPT 13µM, DT40 TDP1 no CPT 10µM
COc1ccc(S(=O)(=O)n2nc(-c3cc(OC)c(OC)c(OC)c3)cc2N)cc1OC	DT40 TDP1 no CPT inconclusive
CCOc1ccc2c(c1)-c1c(ssc1=S)C(C)(C)N2	TDP1 cell CPT inconclusive, DT40 TDP1 no CPT 18µM
COc1ccc(OCC(=O)NNC(=O)Cn2c(=O)cnc3ccccc32)cc1	none
COc1ccc(NCc2nnc(SCC(=O)NCc3ccco3)n2-c2ccccc2OC)cc1	none
CCOC(=O)c1c(CCl)nc2ccccc2c1-c1ccccc1	TDP1 cell CPT 13µM, DT40 TDP1 no CPT 23.1µM
CCn1nnc2cc(C(=O)Nc3cccc(Cl)c3)ccc21	none (no result: IL-1B inflam inh, ASM inhibitor)
Cc1cccc(NC(=O)C2CCCN(S(=O)(=O)c3cccc4nsnc34)C2)c1 (stereo not drawn)	TGFb inhibitor inconclusive, TDP1 cell CPT inconclusive, DT40 TDP1 no CPT inconclusive
CC(C)(C)OC(=O)N1CCC(c2c(C(=O)NCc3ccccc3)cnn2-c2ccccc2)CC1	TDP1 cell CPT inconclusive, DT40 TDP1 no CPT inconclusive (no result: IL-1B inflam inh, ASM inhibitor)
CCCC1(c2ccccc2)NC(=O)N(C/C=C/Cl)C1=O (stereo not drawn)	TDP1 cell CPT inconclusive, DT40 TDP1 no CPT inconclusive
Nc1[nH]c(C(=O)c2ccccc2)c(-c2ccccc2Br)c1C(=O)c1ccccc1	TDP1 cell CPT inconclusive, DT40 TDP1 no CPT inconclusive (no result: TGFb inhibitor, ASM inhibitor, HepG2 tox)
COc1ccc(Oc2ncc3nc(C)c(=O)n(Cc4cccc(OC)c4)c3n2)cc1	none (no result: TGFb inhibitor, IL-1B inflam inh, ASM inhibitor, HepG2 tox)
CN(C)CCN(C(=O)c1ccc(S(=O)(=O)N2CCc3ccccc32)cc1)c1nc2ccc(F)cc2s1	TDP1 cell CPT inconclusive
CCN(CC)c1ccc(/C=C/c2sc3ccccc3[n+]2CCCCI)cc1	TGFb inhibitor 13µM, TDP1 cell CPT 0.63µM, DT40 TDP1 no CPT 0.45µM (no result: IL-1B inflam inh, ASM inhibitor)
Cc1ccc(N=C2NC(=O)/C(=C/c3cccn3C)S2)c(C)c1	TDP1 cell CPT inconclusive, DT40 TDP1 no CPT 6.5µM
CC(=O)N1CCCc2cc(S(=O)(=O)N3CCC(C(=O)NCc4ccccc4)CC3)ccc21	TDP1 cell CPT inconclusive, DT40 TDP1 no CPT inconclusive (no result: IL-1B inflam inh, ASM inhibitor)
CC(=O)c1ccc(OCc2cc(C(=O)N3CCC[C@H]3CO)no2)cc1	none
CC(C)CC(=O)Nc1ccc(C(=O)COc2ccc(-c3nnco3)cc2)cc1	TDP1 cell CPT inconclusive, DT40 TDP1 no CPT 23µM
S=C(NCCc1c[nH]c2ccccc12)NC1CCCCC1	TDP1 cell CPT inconclusive, IL-1B inflam inh -52, DT40 TDP1 no CPT inconclusive
N#Cc1ccc(C#Cc2ccc3oc4ccccc4c(=O)c3c2)cc1	TDP1 cell CPT inconclusive, DT40 TDP1 no CPT inconclusive
COc1cc(CCC(=O)OCC(=O)Nc2ccccc2C(C)C)cc(OC)c1OC	none
Cc1[nH]c2ccccc2c1/C=N/NC(=O)c1cccs1	TDP1 cell CPT inconclusive
